Out of some 1,300 compounds screened, fewer than 10 were called active.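 Rule for the calls: active = fitted half-maximal dose AC50 no more than ten times the top valid tested dose, with luminescence dropping as dose rises; inconclusive = poor fit, or flat fit with 30 to 70% inhibition; inactive = the rest, signal increases included.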 Only a sample is shown.
Test: luciferase inhibitors in kinase-free ADP detection – biochemical, luminescence, cherry-pick, set 02, artefact control for Dyrk1A inhibitor project, dose response (AID 588348);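 note: 0% = median of neutral control wells and -100% = median of positive control wells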
Details: ADP-Glo luciferase artifact assay, no Dyrk1A; series mostly up to 12 µM; activity change, negative = inhibition: at the top concentration

Activity change, negative = inhibition, inactive:
COc1c(O)cc2oc(-c3ccc(O)c(O)c3)cc(=O)c2c1O 6.57%
CCN(CC)c1ccc(NC(=O)CCc2nnc3ccc(N4CCCCC4)nn23)c(C)c1 9.92%
CCOC(=O)Cn1c(-c2cccnc2Cl)nc2ccccc21 8.46%
Cc1cc(/C=N/Nc2ccc([N+](=O)[O-])cn2)c(C)n1-c1cccc(C(=O)O)c1 8.55%
Cc1noc(C)c1-c1ccc2ncnc(NC(C)c3ccco3)c2c1 (configuration not stated) 10.7%
COc1ccc2c(Cl)c(C(=O)NCc3ccco3)sc2c1 2.94%
Cc1cccc(-c2nc(Nc3ccc(O)cc3)c3ccccc3n2)c1 8.32%
Oc1ccc(-c2nc3ccccc3nc2-c2ccc(O)cc2O)c(O)c1 6.7%
Oc1ccc(-c2[nH]ncc2-c2nc3ccccc3s2)c(O)c1 8.04%
NC(=S)c1ccc(C(N)=S)o1 8.12%
Nc1nonc1-n1nnc(C(=O)N/N=C\c2ccncc2)c1CN1CCCCC1 6.25%
C=C(C)Cn1c(N2CCN(CC)CC2)nc2c1c(=O)[nH]c(=O)n2C 8.26%
Nc1nc(SCc2ccc([N+](=O)[O-])cc2)c2ncn(C3OC(CO)C(O)C3O)c2n1 (configuration not stated) 7.11%
Nc1nc(NCCCN2CCOCC2)nc(Nc2ccccc2)c1[N+](=O)[O-] 7.41%
Cc1ccc(/C=C(\C#N)C(=O)Nc2cccc3ncccc23)o1 7.8%
CC(=O)Oc1ccc2c(c1)C(=O)c1ccccc1C2=O 8.92%
CCc1cc2c(NC3CCCC3)ncnc2s1 9.96%
COc1ccc(S(=O)(=O)N(C)C[C@H]2Oc3ccc(NS(=O)(=O)c4cccs4)cc3CC(=O)N([C@H](C)CO)C[C@H]2C)cc1 9.41%
COc1ccc2oc(N)c(C=O)c(=O)c2c1 7.76%
COc1ccc2[nH]c(C)c(CCN(Cc3cccs3)C(=S)Nc3ccccc3OC)c2c1 9.48%
NS(=O)(=O)c1ccc(-c2ccc(/C=C3\SC(=O)NC3=O)o2)cc1 5.57%
O=C(NC(Nc1nc2ccc([N+](=O)[O-])cc2s1)(C(F)(F)F)C(F)(F)F)c1ccccc1 18.5%
O=C1/C(=C/c2ccc3c(c2)OCO3)Oc2cc(OCC(=O)N3CC(O)C[C@H]3C(=O)O)ccc21 (some centres not stated) 11.8%
CCOc1cc(/C=C2\SC(N3CCCCC3)=NC2=O)ccc1O 7.18%
CCc1n[nH]c(=S)n1/N=C/c1c[nH]c2ccc(Br)cc12 7.76%
CC(=O)C1C(c2ccc(Cl)cc2)NC(=O)NC1(O)C(F)(F)F (configuration not stated) 6%
CC(=O)Nc1cccc(-c2cnc3ccccc3n2)c1 13.1%
Oc1ccc(-c2csc(Nc3cccnc3)n2)cc1 8.19%
CCOCCCNC(=O)C(NC(=O)c1ccc(=O)[nH]c1)c1ccc(Cl)cc1 (configuration not stated) 7.16%
CN1c2ccc(C=O)c3c(C=O)ccc(c23)N(C)C1(C)C 8.18%
O=C1N=C(N2CCc3ccccc3C2)S/C1=C\c1ccc(O)cc1 6.19%
O=C(NCCc1ccccc1)C1CCN(S(=O)(=O)c2ccc(Br)s2)CC1 11%
CCn1c(NC(=O)c2ccccc2)c(-c2cccs2)c(=O)c2ccccc21 7.02%
COc1cccc(C(=O)NNC(=O)/C=C/c2ccccc2)c1 9.62%
C[C@@H]1O[C@@H](OC[C@H]2O[C@@H](Oc3c(-c4ccc(O)cc4)oc4cc(O)cc(O)c4c3=O)[C@H](O)[C@@H](O)[C@@H]2O)[C@H](O)[C@H](O)[C@H]1O 10.5%
Cc1noc(NS(=O)(=O)c2ccc(NC(=O)c3oc4ccc(F)cc4c3C)cc2)c1C 8.7%
COc1cc(O)c2c(=O)c3c(O)c(O)ccc3oc2c1OC 7.64%
